G9a inh = qHTS Assay for Inhibitors of Histone Lysine Methyltransferase G9a; actives 8.8% (n = 350,000); Histone-lysine N-methyltransferase EHMT2 (Homo sapiens), Q96KQ7; G9a H3K9 monomethylation, AlphaScreen, 2 h; Potency, µM (series often up to 102 µM), for inactives: at the top dose activity, negative = inhibition, most hits filed as inhibitors; further: potency means the concentration at half of the fitted maximal effect; nearly all actives have a fitted effect of over 75% in size
Target sequence (Q96KQ7 913-1193 limits assumed): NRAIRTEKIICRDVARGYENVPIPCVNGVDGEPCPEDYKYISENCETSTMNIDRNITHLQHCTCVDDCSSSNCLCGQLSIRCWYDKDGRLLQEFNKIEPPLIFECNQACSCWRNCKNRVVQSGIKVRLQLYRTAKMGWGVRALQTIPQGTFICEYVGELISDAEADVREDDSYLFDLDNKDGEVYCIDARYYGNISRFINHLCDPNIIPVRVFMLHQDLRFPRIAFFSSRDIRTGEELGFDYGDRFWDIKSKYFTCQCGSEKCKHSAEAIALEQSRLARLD
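Readings reflect AlphaScreen signal from monomethyl-H3K9 antibody detection. HMT at 20 nM; substrate b-H3K9 500 nM; cofactor SAM 20 uM; 2 h RT reaction; compounds tested as titrations in qHTS with 15 min preincubation.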
Tau FP inhib = qHTS for Inhibitors of Tau Fibril Formation, Fluorescence Polarization; AID 1468, 2008; K18 P301L tau heparin fibrillization, Alexa594 FP, 6 h; Potency, µM (top dose mostly 57.7 µM), for the others: at the highest dose activity, negative = inhibition, actives largely listed as inhibitors; Microtubule-associated protein tau (Homo sapiens), P10636; actives 0.39% (n = 280,000); further: potency means the concentration at half of the fitted maximal effect; nearly all actives have a fitted effect of over 55% in size
Target sequence (P10636 561-689 P618L limits assumed): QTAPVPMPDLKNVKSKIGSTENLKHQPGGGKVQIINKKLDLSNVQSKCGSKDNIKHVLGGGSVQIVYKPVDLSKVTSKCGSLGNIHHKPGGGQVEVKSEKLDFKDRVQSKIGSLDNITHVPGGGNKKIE
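Recombinant K18 P301L […], labeled with Alexa 594 at 0.24 uM over 15 uM unlabeled; heparin inducer 20 uM final; 37 C, 6 hr; FP endpoint.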
FBPA coupling cs = qHTS Assay for Inhibitors of Fructose-1,6-bisphosphate Aldolase from Giardia Lamblia: Coupling assay counterscreen; AID 2472, 2010; activity change, negative = inhibition, % at 58.2 µM, hits read low; coupling enzyme system counterscreen, AmpLite Red fluorescence; actives 0.67% (n = 290,000); in the data active means activity change below about -30%
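Counterscreen of the coupled detection system alone, without aldolase: glyceraldehyde-3-phosphate coupling enzymes plus AmpLite Red readout. Compounds at 57.5 uM final, 10 min RT preincubation, 20 min RT reaction, fluorescence 525/598 nm.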
Sfp PPTase inh = qHTS Assay for Inhibitors of Bacillus subtilis Sfp phosphopantetheinyl transferase (PPTase); 4'-phosphopantetheinyl transferase ffp (Bacillus subtilis), Q9F4F7; Biochemical Sfp PPTase activity, qHTS; Potency, µM, for inactives: largest response in the series, negative = inhibition, usual class: inhibitors; actives 3.5% (n = 310,000); AID 1490, 2009;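 further: the enzyme is Sfp with the accession as filed and its product quenches rhodamine fluorescence; potency means the concentration at half of the fitted maximal effect; 0% = enzyme reaction without inhibitor and -100% = no enzyme wells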
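With Hepes-Na pH 7.6 buffer containing 10 mM MgCl2, Sfp (15 nM) modified BHQ-2-YbbR (12.5 uM) using rhodamine-CoA (5 uM). Two reads 30 minutes apart at 525/598 nm yielded each well's rate.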
Tau fluor cs = Counterscreen qHTS for Inhibitors of Tau Fibril Formation, Fluorescence Polarization; tau K18 P301L Alexa594 fluorescence, heparin fibrillization; Potency, µM (titrated, usually from 57.7 µM), inactives show at the highest dose activity change, negative = decrease; actives 0.93% (n = 280,000); AID 1463, 2008; further: potency means the concentration at half of the fitted maximal effect; nearly all actives have a fitted effect of over 55% in size
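Human tau K18 P301L (15 uM unlabeled, 0.24 uM Alexa 594-labeled) in 100 mM sodium acetate pH 7 with 20 uM heparin, 6 hr at 37 C. ThT 30 uM added, 1 hr ambient; Alexa 594 FP and total fluorescence read at 555/632 nm.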
Tau ThT inhib = qHTS for Inhibitors of Tau Fibril Formation, Thioflavin T Binding. actives 2.1% (n = 270,000). Microtubule-associated protein tau (Homo sapiens), P10636. recombinant tau K18 P301L (four-repeat tau fragment), heparin-induced fibrillization, ThT fluorescence. Potency, µM (top dose mostly 57.4 µM), inactives show top-dose activity, negative = inhibition, actives largely listed as inhibitors; further: potency means the concentration at half of the fitted maximal effect; nearly all actives have a fitted effect of over 55% in size
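In this qHTS, human K18 P301L tau is incubated with compound and heparin for 6 hr at 37 C, and Thioflavin T fluorescence then reports fibril load.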
* hit, by the source's call; u = inconclusive; x = no result shown; [ ] = dose if it differs, or a comment. An excerpt weighted towards active compounds, which were near 11% of everything screened. Unless noted, the call rests on the fitted dose curve; in most records, active means well fitted curve in the direction sought with a large enough effect; inconclusive means small, poorly fitted or top-dose-only effect, or another doubt; inactive means no such curve, though single readings can be large; an effect the other way counts as inactive or inconclusive. Unless noted, on the % scale 0 is the no-effect control and ±100 the full control effect.

SMILES | G9a inh | Tau FP inhib | FBPA coupling cs | Sfp PPTase inh | Tau fluor cs | Tau ThT inhib
COc1cccc(Cn2c(=O)n(CC3CCC(C(=O)N4CCOCC4)CC3)c(=O)c3sccc32)c1 (stereo unspecified) | 18.3%[59 µM] | 0.0% | x | x | -1.9% | -1.2%
O=[N+]([O-])c1cc([N+](=O)[O-])c(Oc2c(Cl)cccc2Cl)cc1NN1CCCCC1 | 25.1µM* | x | 1.3 | 7.7% | x | x
CC1=CC(C)(C)Nc2ccc(OC(=O)CCN3C(=O)c4ccccc4C3=O)cc21 | 20µM* | u | -3.5 | 12.6% | u | u
C[n+]1cnn2c1SCC1(COC1)C2 | 35.5µM* | 8.6% | 2.7 | 2.6% | 5.6% | -12.8%
CC(=O)NC(c1ccc(Cl)cc1)c1c(O)ccc2ccc(O)cc12 (stereo unspecified) | 39.8µM* | -2.2% | -8.2 | 10.2% | -20.6% | -7.9%
COc1ccc(CNC(=O)[C@@H](NC(=O)C2CCN(C(=O)[C@@H](N)Cc3ccccc3)CC2)C(C)C)cc1 | 6.7% | x | 4.1 | 0.7% | x | x
Cc1ccc(CNC(=O)[C@H]2C[C@@H]2[C@H](NP(=O)(c2ccccc2)c2ccccc2)c2ccccc2)o1 | 50.1µM* | -8.7% | -0.9 | 35.5µM* | -9.8% | u
Cc1c(/C=N/NC(=O)c2ccc(O)cc2)c2ccccn2c1C(=O)c1ccc(F)cc1 | 16.2%[59 µM] | u | -0.8 | 20.2% | 15.8µM*[quencher] | u
COc1ccc(C2NN=C(c3ccc(C)cc3)S2)cc1 (stereo unspecified) | 31.6µM* | x | 1.8 | 8.9% | x | x
Cn1c(=O)[nH]c2nnc(-c3ccc(Cl)c(Cl)c3)nc2c1=O | u | 3.0% | -25.8 | u | -18.1% | 15.8µM*
Oc1ccccc1C1=NN(c2ccccc2)C(c2ccc(F)cc2)C1 (stereo unspecified) | 385.6% | x | 0.0 | -3.8% | x | x
O=C(NCCc1csc(-c2ccc(F)cc2)n1)C(=O)Nc1ccc(Cl)cc1 | 6.5%[59 µM] | -9.9% | x | x | 18.9% | 17.0%
O=C(NCC1CCN(Cc2ccccc2Cl)CC1)c1cc2ccc3cccnc3c2[nH]1 | u | -4.5% | x | x | -19.2% | -9.4%
CCN1C(=O)/C(=C\c2cccs2)C(C(=O)OC)=C1C | 44.7µM* | -5.2% | 1.8 | -1.2% | -17.4% | u
CN1CCN(c2nc(-c3ccccc3)nc(-c3ccccc3)c2C#N)CC1 | -35.8% | -1.0% | 1.1 | -23.3% | -16.0% | -15.7%
CC(=O)c1c(C)n(-c2cccc(C)c2)c2ccc(OC(=O)COc3ccccc3)cc12 | -23.5%[59 µM] | -9.2% | x | x | -7.6% | -15.7%
CC(=O)Nc1ccc(NC(=O)CSc2nnc(NC(=O)C3CC(=O)N(c4ccccc4)C3)s2)cc1 (stereo unspecified) | 39.8µM* | x | x | 7.6% | x | x
CC(C)OC(=O)CSc1nnc(Cc2ccccc2)n1Cc1ccco1 | 8.91µM* | 3.8% | -0.8 | 22.4µM* | 13.3% | 10.6%
CCOC(=O)C1CCN(C2=NC(=O)/C(=C/c3ccc(O)cc3)S2)CC1 | 39.8µM* | x | -1.0 | u | x | x
O=C1c2ccccc2-c2onc3ccc(Oc4ccccc4)c1c23 | 8.91µM* | u | 0.0 | 1.1% | 6.31µM*[quencher] | 4.47µM*
C=CCSC1=N/C(=C\c2cc(OCC)c(OC(C)=O)c([N+](=O)[O-])c2)C(=O)S1 | 12.6µM* | 6.5% | -0.1 | 56.2µM* | 12.3% | 13.3%
CCc1ccc(C(=O)Nc2cccc(-c3nc4cc(C(C)C)ccc4o3)c2)cc1 | 5.1%[59 µM] | u | x | x | -24.3% | -10.0%
Cc1ccc(S(=O)(=O)N/N=C/c2cccn2-c2ccc(Cl)cc2)cc1 | 110.5%[59 µM] | u | 6.8 | -9.3% | u | u
COc1ccc(C(=S)N2CCN(C)CC2)cc1 | -7.4%[12.7 µM] | -6.4% | 4.1 | 25.1µM* | -10.3% | -6.4%
COc1ccccc1C(=O)NCC(c1ccco1)N1CCc2ccccc21 (stereo unspecified) | 50.1µM* | x | x | x | x | x
SMILES | G9a inh | Tau FP inhib | FBPA coupling cs | Sfp PPTase inh | Tau fluor cs | Tau ThT inhib
CCC1CCCCN1c1nc(-c2cccc(OC)c2O)nc2ccccc12 (stereo unspecified) | 39.8µM* | 2.9% | -0.3 | -8.1% | u | u
O=C(NCc1ccccc1)c1c2c(nc3ccccc13)C(=O)N(C1CCCCC1)C2 | -1.1%[59 µM] | -2.2% | x | x | -2.6% | -6.5%
O=C(Nc1nonc1-c1ccc(Cl)cc1)c1ccccc1F | 4.3%[59 µM] | -1.4% | x | x | -4.2% | u
C=C1c2cc(C)ccc2NC(=O)N1c1ccccc1 | 31.6µM* | -4.8% | 0.1 | -8.6% | -8.2% | -7.0%
CC1=CC(=O)C(C(C)=Nc2ccccc2Cl)C(=O)O1 (stereo unspecified) | 50.1µM* | 1.6% | 2.6 | 19.1% | -9.7% | -9.2%
COc1ccc(-c2csc(NC(=O)CCCc3nc4ccccc4c(=O)[nH]3)n2)cc1OC | 39.8µM* | x | x | x | x | x
O=c1c2ccccc2oc2ccc(Oc3ccccc3)cc12 | 436.5% | x | -3.4 | -11.6% | x | x
CC(=O)c1ccc(S(=O)(=O)N2Cc3ccccc3CC2C(=O)O)cc1 (stereo unspecified) | 39.8µM* | 4.5% | -1.1 | 6.2% | 5.9% | -8.4%
Cc1cccc(N2C(=O)CC(Sc3ccccc3C(=O)O)C2=O)c1 (stereo unspecified) | u | -1.7% | 0.9 | 56.2µM* | 0.9% | u
O=C1C(c2ccc(F)cc2)N(Cc2ccccc2Cl)C(=O)CN1C1CCCCC1 (stereo unspecified) | 4.7%[59 µM] | -7.0% | x | x | -11.1% | -0.4%
COc1ccc(/C=C2\SC(=S)N(CCC(=O)Nc3ccc(C(=O)O)cc3)C2=O)cc1 | 20.2%[0.501 µM] | x | 4.3 | -3.1% | x | x
COc1ccccc1NC(=O)Nc1ccc(CC#N)cc1 | 0.9% | 4.6% | 0.3 | 4.3% | -18.9% | -5.9%
